# Reference: PubChem BioAssay (EPA / NIEHS)
# “And” between values parts separate entries of the source, which are not always exact repeats. Identical values can stand only once. Results filed as inconclusive are left out. The source made the active and inactive calls. The calls were made as follows, unless noted: active = hit-call score of the fitted dose curve at least 0.9, where 1 is the maximum; inconclusive = response in the unintended direction; inactive = score below 0.9.
# Assays:
# [1] = test system: Thyroperoxidase (TPO), gene 54314; assay: CCTE_Simmons_AUR_rTPO: CCTE's Amplex UltraRed Assay for Thyroperoxidase (TPO) Inhibition, Simmons Lab (AID 2283662);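 as to AC50: potency for loss of signal meaning inhibition of peroxidase activity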
# Method in brief: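 Rat thyroid microsomal TPO + 25 uM AUR in 200 mM K phosphate; cpd 5 nM–87.5 uM [final], 8 conc, 0.5% DMSO; 300 uM H2O2 starts rxn; 37C dark 30 min; endpoint FI 544/590 nm; n=3.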
# [2] = CCTE_Simmons_CellTiterGLO_HEK293T: Viability Assessment in CCTE's Assays for Thyroperoxidase (TPO) Inhibition, Simmons Lab (AID 2283665);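 as to AC50: cells exposed to compound for 24 h before readout; actives reduce ATP signal below DMSO vehicle meaning cytotoxicity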
# Method in brief: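 ATP depletion measured in HEK293T cells after 24 h dosing (8 concentrations, 5 nM–87.5 uM final; DMSO 0.5%) using CellTiter-Glo luminescence; curves fit for loss of signal against DMSO baseline.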
# [3] = Tanguay_ZF_120hpf_CFIN_legacy: (Legacy) Oregon State University Tanguay Lab 120 Hour Post-fertilization zebrafish Assay for Caudal Fin Malformation (AID 2283649)
# Method: (§1) Tanguay_ZF_120hpf_legacy is a whole embryo, multiplexed endpoint assay using zebrafish larvae exposed for 120 hours post fertilization on a 96-well plate.Tanguay_ZF_120hpf_CFIN_legacy is one of one assay component(s) measured or calculated from the Tanguay_ZF_120hpf_legacy assay. It is designed to make measurements of zebrafish development as detected with brightfield microscopy of developing zebrafish embryos.Data from the assay component Tanguay_ZF_120hpf_CFIN_legacy was analyzed into 1 assay endpoints. This assay endpoint, Tanguay_ZF_120hpf_CFIN_legacy, was analyzed in the positive analysis fitting direction relative to DMSO as the negative control and baseline of activity. […]
# (§2) Zebrafish husbandry: Tropical 5D wild-type adult zebrafish were housed in at an approximate density of 1000 per 100 gallon tank at the Sinnhuber Aquatic Research Laboratory, Oregon State University, Corvallis, OR. […] At 24 hpf, embryos were assessed for photomotor response using a custom photomotor response analysis tool (PRAT) and for developmental toxicity endpoints (MO24: mortality at 24 hpf, DP: developmental progression, SM: spontaneous movement, and NC: notochord distortion). At 120 hpf, locomotor activity was measured using Viewpoint Zebralab and assessed for 18 endpoints. […] If mortality occurred for an embryo (at either 24 or 120 hpf), the non-mortality endpoints were not measured.
# [4] = Tanguay_ZF_120hpf_PIG_legacy: (Legacy) Oregon State University Tanguay Lab 120 Hour Post-fertilization zebrafish Assay for Pigmentation Malformation (AID 2283650);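 also: dechorionated Tropical 5D zebrafish embryos exposed singly from 6 to 120 hpf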
# Method in brief: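 Brightfield scoring of pigmentation malformation at 120 hpf, recorded as binary present/absent per larva. Exposure: dechorionated 5D wild-type embryos, one per well, static from 6 hpf at 28C, final DMSO 0.64% (vol/vol). Dead embryos not scored.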
# [5] = Tanguay_ZF_120hpf_SWIM_legacy: (Legacy) Oregon State University Tanguay Lab 120 Hour Post-fertilization zebrafish Assay for Swim Bladder Malformation (AID 2283654);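 also: swim bladder malformation in each larva scored yes or no under brightfield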
# Method in brief: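 Tropical 5D embryos dechorionated at 4 hpf; 1 embryo/well from 6 hpf; static, sealed, dark exposure at 28C until 120 hpf; final DMSO 0.64%; 5uM trimethyltin chloride positive control; swim bladder defect recorded yes/no; dead embryos not scored.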
# [6] = Tanguay_ZF_120hpf_TRUN_legacy: (Legacy) Oregon State University Tanguay Lab 120 Hour Post-fertilization zebrafish Assay for Truncated Body (AID 2283655)
# Method: as §1, with “plate.Tanguay_ZF_120hpf_TRUN_legacy” for “plate.Tanguay_ZF_120hpf_CFIN_legacy”, “Tanguay_ZF_120hpf_TRUN_legacy” for “Tanguay_ZF_120hpf_CFIN_legacy”, “Tanguay_ZF_120hpf_TRUN_legacy,” for “Tanguay_ZF_120hpf_CFIN_legacy,”
# as §2
# [7] = Tanguay_ZF_120hpf_NC_legacy: (Legacy) Oregon State University Tanguay Lab 120 Hour Post-fertilization zebrafish Assay for Notochord and Tail Malformation (AID 2283656)
# Method: as §1, with “plate.Tanguay_ZF_120hpf_NC_legacy” for “plate.Tanguay_ZF_120hpf_CFIN_legacy”, “Tanguay_ZF_120hpf_NC_legacy” for “Tanguay_ZF_120hpf_CFIN_legacy”, “Tanguay_ZF_120hpf_NC_legacy,” for “Tanguay_ZF_120hpf_CFIN_legacy,”
# as §2
# [8] = Tanguay_ZF_120hpf_TR_legacy: (Legacy) Oregon State University Tanguay Lab 120 Hour Post-fertilization zebrafish Assay for Touch Response (AID 2283667)
# Method in brief: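 Binary touch-response call at 120 hpf, analysed as gain of signal versus DMSO baseline. Wild-type 5D larvae, static exposure at 28C, 0.64% DMSO final; 5uM trimethyltin chloride as positive control.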
# [9] = STM_H9_OrnithineISnorm_perc: Stemina devTOX quickPredict H9 human embryonic stem cell (hESC)-based Assay for Ornithine (ORN) Metabolite Biomarker, Normalized (AID 2283712; active = hit-call score of the fitted dose curve at least 0.9, where 1 is the maximum; inactive = score below 0.9;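 also: ornithine released into spent medium during last day measured by mass spectrometry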)
# Method in brief: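 Metabolite endpoint from spent media of pluripotent H9 cells treated 72 h with daily re-feeding; ornithine measured by UPLC-HRMS against its 13C spike-in and referenced to the median 0.1% DMSO vehicle response.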
# [10] = STM_H9_CystineISnorm_perc: Stemina devTOX quickPredict H9 human embryonic stem cell (hESC)-based Assay for Cystine (CYSS) Metabolite Biomarker, Normalized (AID 2283713; active = hit-call score of the fitted dose curve at least 0.9, where 1 is the maximum; inactive = score below 0.9)
# Method in brief: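 Normalized cystine level in conditioned medium from the final 24h of a 72h treatment of pluripotent H9 cells (daily media and compound renewal). Quantified by UPLC-HRMS with C13-labeled internal standard; scaled to median of 0.1% DMSO vehicle wells.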
compound,measurement,setting,value
CCOc1ccc(N=Nc2ccc(C=Cc3ccc(N=Nc4ccc(OCC)cc4)cc3S(=O)(=O)O)c(S(=O)(=O)O)c2)cc1,AC50,[1],30.2 µM (active)
same,AC50,[2],89.1 µM (active)
Cc1ccc(S(=O)(=O)Oc2ccc(N=Nc3ccc(-c4ccc(N=Nc5c(O)ccc6cc(S(=O)(=O)O)cc(S(=O)(=O)O)c56)c(C)c4)cc3C)cc2)cc1,AC50,[1],18.2 µM (active)
same,AC50,[2],18.3 µM (active)
CC(CN=Cc1ccccc1O)N=Cc1ccccc1O (configuration not stated),AC50,[1],26 µM (active)
COc1ccccc1N=Nc1c(S(=O)(=O)O)cc2cc(S(=O)(=O)O)cc(NC(C)=O)c2c1O,AC50,[1],34.8 µM (active)
same,AC50,[2],12.2 µM (active)
CCCCCCCCCCCCCCN(CCO)CCO,AC50,[1],44.8 µM (active)
same,AC50,[2],21.4 µM (active)
CCCCC(CC)COC(=O)c1ccc(O)cc1 (configuration not stated),AC50,[1],44.7 µM (active)
same,AC50,[2],24.7 µM (active)
CS(=O)(=O)OCCCCOS(C)(=O)=O,outcome,[3],inactive
same,outcome,[4],inactive
same,outcome,[5],inactive
same,outcome,[6],inactive
same,AC50,[7],47.1 µM (active)
same,AC50,[1],30.6 µM (active)
same,outcome,[2],inactive
same,outcome,[8],inactive
same,AC50,[9],36.3 µM (active)
same,AC50,[10],5.25 µM (active)
CCCCCCCCC=CCCCCCCCC1=NCCN1CCO,AC50,[1],37.9 µM (active) and 8.64 µM (active)
same,AC50,[2],14 µM (active) and 13.8 µM (active)
[O-]n1ccccc1=S.[O-]n1ccccc1=S.[Zn+2],AC50,[1],3.72 µM (active)
same,AC50,[2],2.57 µM (active)
O=C(Nc1ccc2c(O)c(N=Nc3ccc(N=Nc4ccc(S(=O)(=O)O)cc4)cc3)c(S(=O)(=O)O)cc2c1)c1ccccc1,AC50,[1],32.7 µM (active)
same,AC50,[2],14.4 µM (active)
CCc1cc(Cc2cc(CC)cc(C(C)(C)C)c2O)c(O)c(C(C)(C)C)c1,AC50,[1],1.8 µM (active)
same,AC50,[2],11.1 µM (active)
CCc1cc(C(C)(C)C)c(O)c(C(C)(C)C)c1,AC50,[1],4.83 µM (active)
same,AC50,[2],24.3 µM (active)
Cc1cc(C)nc(NS(=O)(=O)c2ccc(N)cc2)n1,AC50,[1],14.3 µM (active)
Cc1cc(S(=O)(=O)O)ccc1N=Nc1c(O)ccc2ccccc12,AC50,[1],35 µM (active)
same,AC50,[2],24 µM (active)
CC(C)CCCCCCCCCCCCCCC(=O)O,AC50,[1],43.8 µM (active)
O=C(O)CCCCCCCCC(=O)O,outcome,[1],inactive
same,outcome,[2],inactive
C=C1CC[C@H](O)C/C1=C/C=C1\CCC[C@]2(C)[C@@H]([C@H](C)/C=C/[C@H](C)C(C)C)CC[C@@H]12,AC50,[1],41.3 µM (active)
same,AC50,[2],78.7 µM (active)
Nc1ccc2cc(S(=O)(=O)O)cc(O)c2c1N=Nc1ccccc1C(F)(F)F,AC50,[1],20.2 µM (active)
same,AC50,[2],31.1 µM (active)
CCc1ccc(O)cc1,outcome,[1],inactive
CN(C)c1cccc(O)c1,AC50,[1],1.34 µM (active)
same,outcome,[2],inactive
CC(C)NCC(O)COc1ccc(CC(N)=O)cc1 (configuration not stated),outcome,[1],inactive
CCCCCC(C=O)=Cc1ccccc1,AC50,[1],19.4 µM (active)
same,AC50,[2],88.1 µM (active)
CCOc1ccccc1O,AC50,[1],19.1 µM (active)
O=c1c(O)c(-c2ccc(O)cc2)oc2cc(O)cc(O)c12,AC50,[1],0.0805 µM (active)
same,outcome,[2],inactive
CCOC(=O)c1ccc(N)cc1,AC50,[1],22.2 µM (active)
same,AC50,[2],21.1 µM (active)
CSCCC=O,AC50,[1],43.8 µM (active)
COc1ccc(N=Nc2cc(C)c(N=Nc3ccc(S(=O)(=O)O)cc3)cc2OC)cc1,AC50,[1],53.9 µM (active)
same,AC50,[2],77.9 µM (active)
CCCCCCCCc1ccc(S(=O)(=O)O)cc1,AC50,[1],43.8 µM (active)
same,AC50,[2],83.5 µM (active)
O=C(O)c1ccc(O)cc1,AC50,[1],35.3 µM (active)
same,outcome,[2],inactive
O=C1OC[C@H](Cc2cccc(O)c2)[C@H]1Cc1cccc(O)c1,AC50,[1],7.74 µM (active)
Oc1ccc2cc(SSc3ccc4cc(O)ccc4c3)ccc2c1,AC50,[1],2.45 µM (active)
same,AC50,[2],74.3 µM (active)
